{"source": "PubChem BioAssay (NCI)", "note": "Several values for one entry are separate records, joined by “and”; a condition that tells them apart may be missing. Equal entries are not always repeated. The panel holds about 83,000 compounds, 20% with a hit somewhere; the sample as a whole holds those more often.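 Interpretation: 100, growth as untreated; towards 0, rising growth inhibition; 0, no net growth; 0 to -100, cell death. Compounds scoring below 10 were considered active.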 Values without a mark were called inactive. Activity calls are given as the source filed them.", "data": [{"tested_on": "MDA-MB-468 breast", "test": "NCI-60 one-dose screen, 48 h (100 = growth as untreated, 0 = no growth, -100 = all killed)", "conditions": "10 µM unless noted", "values": [{"smiles": "COC(=O)[C@]12CC[C@@H](C)[C@H](C)[C@@H]1C1=CC[C@@H]3[C@@]4(C)C(C=O)=C[C@@](C)(COC(=O)/C=C/c5ccccc5)[C@@H]4[C@H](O)C[C@@]3(C)[C@]1(C)CC2", "growth": "14.9%"}, {"smiles": "O=C1c2cccc3cccc(c23)C(=O)N1CC#Cc1ccc2c3c(cccc13)C(=O)N(CCO)C2=O", "growth": "94.2%"}, {"smiles": "COc1ccc2c(c1)CCc1[nH]nc(-c3cc(OC)c(OC)c(OC)c3)c1-2", "growth": "-4.62% (active)"}, {"smiles": "C=C1C(=O)O[C@H]2[C@H]1CC/C(COC(=O)c1cccnc1)=C\\CC[C@@]1(C)O[C@@H]21", "growth": "17.6%"}, {"smiles": "CN(C)N=Nc1nn(C(=O)Nc2ccc(Cc3ccccc3)cc2)c2ccccc12", "growth": "69.2%"}, {"smiles": "CCCCCc1ccc(S(=O)(=O)Nc2cc(-c3csc(NC(=O)CN4CCN(CCO)CC4)n3)ccc2OC)cc1", "growth": "69.1%"}, {"smiles": "O=S(=O)(O)c1ccc(N=NSc2ccc3ccccc3c2)cc1", "growth": "108%"}, {"smiles": "Cc1cccc(C)c1NC(=O)CSC(=S)N1CCN(CCOCCO)CC1", "growth": "127%"}, {"smiles": "NS(=O)(=O)Oc1ccc2c(ccn2C(=O)C23CC4CC(CC(C4)C2)C3)c1", "growth": "90.8%"}, {"smiles": "Cn1cc(-c2csc(-c3cn(C(=O)OC(C)(C)C)c4ccc(Br)cc34)n2)c2cccnc21", "growth": "104%"}, {"smiles": "c1ccc(NCc2ccc3c(c2)OCO3)cc1", "growth": "104% and 97.7%"}, {"smiles": "FC(F)(F)Oc1cccc(-c2cnc3ccc(-c4ccncc4)nn23)c1", "growth": "-10.5% (active)"}, {"smiles": "CCC(OC(=O)CC(C)C)c1ccccc1", "note": "(stereo not given)", "growth": "99.3%"}, {"smiles": "C/C(CCC(=O)O)=N/Nc1ccc([N+](=O)[O-])cc1", "growth": "83.7%"}, {"smiles": "CNCCNc1nc2ccccc2c2c(=O)c3cccc(C)c3sc12", "growth": "-14.9% (active)"}, {"smiles": "O=C(CCc1nnc2sc(Cc3ccccc3Cl)nn12)c1nc2ccccc2[nH]1", "growth": "84.5%"}, {"smiles": "Cc1nonc1-c1ccc2c(c1)OCO2", "growth": "111% and 93.8%"}, {"smiles": "O=c1c2cccc3c(Nc4c(F)cccc4F)ccc(c32)c2nc3ccccc3n12", "growth": "-33.5% (active)"}, {"smiles": "COc1cc(/C=C/C(=O)c2cc(OC)c(OC)c(OC)c2)ccc1OCc1ccc(F)cc1", "growth": "17.8%"}, {"smiles": "Cc1[nH]c(C(=O)Nc2ccccc2OCc2cccc(C(=O)N3CCC[C@@H](N)C3)c2)c(Cl)c1Cl", "growth": "-74% (active)"}, {"smiles": "O=S(=O)(NCCNc1cc(-c2c(-c3cccc(O)c3)nc3sccn23)ccn1)c1ccc(Br)cc1", "growth": "47.7%"}, {"smiles": "CN1CCN(C(=O)OCc2ccc3c(Cl)cc(Cl)c(O)c3n2)CC1", "growth": "67.1%"}, {"smiles": "CCCCCCCCCCOC(=O)c1nn(C(C)=O)c2cc(C)c(C)cc12", "growth": "111%"}, {"smiles": "O=C1/C(=C/c2ccccc2O)N=C2SCCCN12", "growth": "99.2%"}, {"smiles": "O=C(O)c1cn(C2CC2)c2cc(N3CCN(C(=O)Nc4nc(-c5ccc(Br)cc5)cs4)CC3)c(F)cc2c1=O", "growth": "13.7%"}, {"smiles": "O=C(CCl)N1c2ccccc2Sc2ccc3ccccc3c21", "growth": "-76.1% (active)"}, {"smiles": "O=C(/C=C/c1c(Cl)nc2sccn12)c1ccc(F)c(F)c1", "growth": "35.4%"}, {"smiles": "O=[N+]([O-])c1ccccc1S(=O)c1ccccc1[N+](=O)[O-]", "growth": "40.1%"}, {"smiles": "CN1CCN(CC(=O)N(C)c2ccc(N=C(c3ccccc3)c3c(O)[nH]c4ccc([N+](=O)[O-])cc34)cc2)CC1", "growth": "87.8%"}, {"smiles": "CC(C)(C)Nc1nc2c(OCCc3ccccc3)cccn2c1-c1ccc(O)cc1", "growth": "26%"}, {"smiles": "O=C(N/N=C/c1ccc(O)cc1O)c1ccc(Nc2ccnc(C(F)(F)F)c2)cc1", "growth": "29.5%"}, {"smiles": "COc1ccc(/C=C/c2c(C(=O)/C=C/c3ccccc3)c(C)nc3ccccc23)cc1", "growth": "12.8%"}, {"smiles": "CCC1=Cc2c(OC)cccc2OC12C=Cc1c(OC)cccc1O2", "note": "(stereo not given)", "growth": "54%"}, {"smiles": "O=C(c1ccccc1)C(Br)C(Br)c1ccccc1", "note": "(stereo not given)", "growth": "72.3%"}, {"smiles": "Cc1ccc(C)n1/C=C/n1c(C)ccc1C", "growth": "95.1%"}, {"smiles": "Nc1nc(-c2ccccc2)nc(N)c1N=O", "growth": "72.4%"}, {"smiles": "CC(=O)Nc1ccc2c(c1)C(N1CC3CCC(CC3)C1)c1ccccc1-2", "note": "(stereo not given)", "growth": "94%"}, {"smiles": "COc1cc(C2CC(C3C(=O)N(C)C(=O)N(C)C3=O)=NN2c2cc(Cl)cc(Cl)c2)cc(OC)c1OC", "note": "(stereo not given)", "growth": "84.5%"}, {"smiles": "CSc1ccc(OC(C)=O)cc1C", "growth": "93.8%"}, {"smiles": "OCC(O)C(O)C(O)C(O)/C=N/O", "note": "(stereo not given)", "growth": "99.5%"}]}]}
